Measured values published in PubChem BioAssay (NCI).
About 79,000 compounds went through this panel and 15% of them were active in at least one assay; those are over-represented in the sample as a whole. A number with no mark means an inactive call. Calls of active or inactive are those of the source. Rule as the data show it: active = growth inhibition above about 70%; inactive = the rest.

Assay: NCI Yeast Anticancer Drug Screen. Data for the bub3 strain (AID 167)
Conditions: S. cerevisiae bub3 mutant strain, at 50.0 µM, stronger effect = higher value
How it was run: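 Whole-cell yeast assay. The mutant strain was incubated with compounds, and growth inhibition was determined by comparison with vehicle-treated cells.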

Structure (SMILES) | growth inhibition
OC(c1ccccc1)C(CN1CCCCC1)c1ccccc1 (stereo not given) | 4.95%
c1ccc(CSc2ccc3ccccc3c2)cc1 | -4.1%
CC1(C(=O)O)CCCC2(C)c3ccc(O)cc3CCC12 (stereo not given) | 61.1%
CCC(=O)C1(N2CCOCC2)CCN(CCCC(=O)c2ccc(F)cc2)CC1 | -0.3%
CC(C)C(C(N)=O)C(C)C | 0%
CCCCCCCCCCCCCCCCOc1ccc(-c2cc(=O)n(C)n2C)cc1OC | -8.55%
O=C1OC(c2ccc([N+](=O)[O-])cc2)=N/C1=C\c1ccc(Cl)c(Cl)c1 | 25.2%
CCc1cc2c(Nc3ccccc3)c3c(nc2s1)CCCC3 | 16.4%
CCOC(=O)c1c2ccc(/C=C/c3ccccn3)ccc-2c(C(=O)OCC)c1N | 0.9%
CN(C)CCCNc1nc(Cl)nc2nc(-c3ccccc3)c(-c3ccccc3)nc12 | 28.9%
OCC1C2C=CC1CC2 (stereo not given) | 11.7%
O=c1[nH]c(=O)c2nc[nH]c(=O)c2[nH]1 | -11.6%
Cc1cc(C)[n+](C)c(/C=C\c2ccccc2Cl)n1 | -2.5%
O=C(CSc1cc(Cl)c(Cl)cc1Cl)Nc1cccc(Cl)c1 | -2.85%
Cn1cc(C(=O)c2ccccc2)c2ccccc2c1=O | 31.9%
O=C1CC23CC(=O)CC2(C1)c1ccccc1C3=O (stereo not given) | 3.05%
O=C1C(=O)c2ccccc2C(O)=C1c1ccccc1 | 5.6%
CC(=O)Nc1ccc(S(=O)(=O)NCCC(=O)O)cc1 | 4.45%
C[N+]1(C)CCN(S(=O)(=O)c2ccccc2)c2ccccc21 | -19.6%
CCc1ccc(-c2c(-c3ccccc3)c(-c3ccccc3)c(-c3ccccc3)c(-c3ccccc3)c2-c2ccccc2)cc1 | -6.3%

Structure (SMILES) | growth inhibition
CCOc1ccccc1NC(=O)Nc1ccccc1Cl | 7.5%
Cc1ccc(CNc2ccccc2)cc1 | 14.7%
NC(N)=NS(=O)(=O)c1ccc(Nc2c3ccccc3nc3c(C(=O)N4CCN(CCO)CC4)cccc23)cc1 | -5%
CC(=O)NC(Cc1ccc(C)cc1)C(=O)O (stereo not given) | -3.05%
CNC(=O)NC(C)(C)CCCCC(C)(C)NC(=O)NC | -4.65%
CC[N+](CC)(CC)CCCC[P+](CC)(CC)CC | 10.2%
O=C(CCc1ccccc1)NC(=S)Nc1cc(C(F)(F)F)ccc1Cl | -8%
CC1(CO)C(O)CCC2(C)C1C(O)CC1CC3CC12CCC3(O)CO (stereo not given) | -21.1%
O=C(CN1CCCc2ccccc21)c1ccccc1 | 19%
N=C(N)SCC(=O)c1ccc([N+](=O)[O-])cc1 | 3.85%
CCCCCCCC(=O)NS(=O)(=O)c1ccccc1 | 37.2%
CCOC(=O)NC(=O)c1cn(C2OC(COC(=O)CCCCCCCCC(=O)OCC3OC(n4cc(C(=O)NC(=O)OCC)c(=O)[nH]c4=O)C4OC(C)(C)OC34)C3OC(C)(C)OC32)c(=O)[nH]c1=O (stereo not given) | -16.1%
CC1=CC(=O)C(=CN2C(=O)/C(=C\c3cccnc3)NC2=S)C(=O)O1 | -3.7%
CCC(C(=O)O)C(C)(C)C (stereo not given) | -0.3%
CCOC(=O)[C@H]1Nc2c(cccc2[N+](=O)[O-])[C@H]2OCC[C@@H]12 | -22.6%
N#CCCOC(=O)Nc1ccccc1 | -8.3%
O=C(O)CNC(=O)C(Cc1ccccc1)NC(=O)CNC(=O)C(CSC(c1ccccc1)c1ccccc1)NC(=O)C(CSC(c1ccccc1)(c1ccccc1)c1ccccc1)NC(=O)OCc1ccccc1 (stereo not given) | -9.55%
Cc1ccc(S(=O)(=O)OC(c2ccc(C(OS(=O)(=O)c3ccc(C)cc3)(C(F)(F)F)C(F)(F)F)cc2)(C(F)(F)F)C(F)(F)F)cc1 | 4.4%
CC1(C)OC2OC(C3CC3)C(O)C2O1 (stereo not given) | 11.9%
O=C1OC(=O)c2ccc(SCC(O)CCl)c3cccc1c23 (stereo not given) | 98.9% (active)

Assay: NCI Yeast Anticancer Drug Screen. Data for the mlh1 rad18 strain (AID 175)
Conditions: S. cerevisiae mlh1 rad18 strain growth inhibition; at 50.0 µM; stronger effect = higher value
How it was run: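 Genetically defined yeast (DNA repair-deficient) exposed to compounds; growth inhibition determined relative to vehicle.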

Structure (SMILES) | growth inhibition
OC(c1ccccc1)C(CN1CCCCC1)c1ccccc1 (stereo not given) | 15.4%
c1ccc(CSc2ccc3ccccc3c2)cc1 | -29.9%
CC1(C(=O)O)CCCC2(C)c3ccc(O)cc3CCC12 (stereo not given) | 45%
CCC(=O)C1(N2CCOCC2)CCN(CCCC(=O)c2ccc(F)cc2)CC1 | 22.1%
CC(C)C(C(N)=O)C(C)C | -1.2%
CCCCCCCCCCCCCCCCOc1ccc(-c2cc(=O)n(C)n2C)cc1OC | -16.2%
O=C1OC(c2ccc([N+](=O)[O-])cc2)=N/C1=C\c1ccc(Cl)c(Cl)c1 | 46.2%
CCc1cc2c(Nc3ccccc3)c3c(nc2s1)CCCC3 | -33.5%
CCOC(=O)c1c2ccc(/C=C/c3ccccn3)ccc-2c(C(=O)OCC)c1N | -3.1%
CN(C)CCCNc1nc(Cl)nc2nc(-c3ccccc3)c(-c3ccccc3)nc12 | 61.2%
OCC1C2C=CC1CC2 (stereo not given) | -2.7%
O=c1[nH]c(=O)c2nc[nH]c(=O)c2[nH]1 | -13.2%
Cc1cc(C)[n+](C)c(/C=C\c2ccccc2Cl)n1 | 22.1%
O=C(CSc1cc(Cl)c(Cl)cc1Cl)Nc1cccc(Cl)c1 | 3.5%
Cn1cc(C(=O)c2ccccc2)c2ccccc2c1=O | 16.4%
O=C1CC23CC(=O)CC2(C1)c1ccccc1C3=O (stereo not given) | 13.7%
O=C1C(=O)c2ccccc2C(O)=C1c1ccccc1 | 51%
CC(=O)Nc1ccc(S(=O)(=O)NCCC(=O)O)cc1 | 21.8%
C[N+]1(C)CCN(S(=O)(=O)c2ccccc2)c2ccccc21 | -18.4%
CCc1ccc(-c2c(-c3ccccc3)c(-c3ccccc3)c(-c3ccccc3)c(-c3ccccc3)c2-c2ccccc2)cc1 | 30.9%

Structure (SMILES) | growth inhibition
CCOc1ccccc1NC(=O)Nc1ccccc1Cl | 21.3%
Cc1ccc(CNc2ccccc2)cc1 | 7.55%
NC(N)=NS(=O)(=O)c1ccc(Nc2c3ccccc3nc3c(C(=O)N4CCN(CCO)CC4)cccc23)cc1 | -11.2%
CC(=O)NC(Cc1ccc(C)cc1)C(=O)O (stereo not given) | 1.7%
CNC(=O)NC(C)(C)CCCCC(C)(C)NC(=O)NC | 19.8%
CC[N+](CC)(CC)CCCC[P+](CC)(CC)CC | 13.7%
O=C(CCc1ccccc1)NC(=S)Nc1cc(C(F)(F)F)ccc1Cl | 34.9%
CC1(CO)C(O)CCC2(C)C1C(O)CC1CC3CC12CCC3(O)CO (stereo not given) | -22.1%
O=C(CN1CCCc2ccccc21)c1ccccc1 | 10.4%
N=C(N)SCC(=O)c1ccc([N+](=O)[O-])cc1 | 5.8%
CCCCCCCC(=O)NS(=O)(=O)c1ccccc1 | 39.8%
CCOC(=O)NC(=O)c1cn(C2OC(COC(=O)CCCCCCCCC(=O)OCC3OC(n4cc(C(=O)NC(=O)OCC)c(=O)[nH]c4=O)C4OC(C)(C)OC34)C3OC(C)(C)OC32)c(=O)[nH]c1=O (stereo not given) | -24.9%
CC1=CC(=O)C(=CN2C(=O)/C(=C\c3cccnc3)NC2=S)C(=O)O1 | -21.9%
CCC(C(=O)O)C(C)(C)C (stereo not given) | 9.3%
CCOC(=O)[C@H]1Nc2c(cccc2[N+](=O)[O-])[C@H]2OCC[C@@H]12 | -26.9%
N#CCCOC(=O)Nc1ccccc1 | 0.6%
O=C(O)CNC(=O)C(Cc1ccccc1)NC(=O)CNC(=O)C(CSC(c1ccccc1)c1ccccc1)NC(=O)C(CSC(c1ccccc1)(c1ccccc1)c1ccccc1)NC(=O)OCc1ccccc1 (stereo not given) | 44.1%
Cc1ccc(S(=O)(=O)OC(c2ccc(C(OS(=O)(=O)c3ccc(C)cc3)(C(F)(F)F)C(F)(F)F)cc2)(C(F)(F)F)C(F)(F)F)cc1 | 4.7%
CC1(C)OC2OC(C3CC3)C(O)C2O1 (stereo not given) | -1.85%
O=C1OC(=O)c2ccc(SCC(O)CCl)c3cccc1c23 (stereo not given) | 99.2% (active)
